Where a name gives a salt, the structure may show the parent alone. ± gives the standard deviation or the standard deviation of the averaged measurements.
Legend:
Details in all cases: 25 µM; exposure: 24-48 hpf
[1] = system: Danio rerio Tg(wt1b:EGFP) embryo, pronephros; assay: glomerular separation, fold change vs DMSO control; higher = glomeruli further apart (abnormal)
How it was run: (§1)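 Dechorionated Tg(wt1b:EGFP) zebrafish embryos were incubated at 28.5°C from 24 to 48 hpf with 25 μM compound in HEPES-buffered E3 containing 0.5% DMSO and 0.003% PTU. Distances and angles between 16 manually set points on maximum projections of dorsal pronephros images were measured in Fiji, with values over 2 SD from the feature mean excluded. Each feature is a fold change relative to the mean of same-day DMSO-treated embryos.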

[2] = system: Danio rerio Tg(wt1b:EGFP) embryo, pronephros; assay: glomerular width (mean of left and right), fold change vs DMSO control; higher = wider glomerulus
How it was run: as §1

[3] = system: Danio rerio Tg(wt1b:EGFP) embryo, pronephros; assay: fraction of imaged embryos annotated as normal kidney; higher = less nephrotoxic; extreme values may be limits of the assay
How it was run: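 Dechorionated Tg(wt1b:EGFP) zebrafish embryos were incubated with 25 μM compound in 0.5% DMSO, 5 mM HEPES-buffered E3 and 0.003% PTU from 24 to 48 hpf at 28.5°C. Pronephroi were then imaged by widefield fluorescence, and the fraction of embryos per treatment assigned by hand to the normal-kidney category is given.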

[4] = system: Danio rerio Tg(wt1b:EGFP) embryo, pronephros; assay: pronephric angle neck segment to proximal convoluted tubule (mean of left and right), fold change vs DMSO control; higher = larger pronephric angle
How it was run: as §1

| SMILES | glomerular separation [1] | glomerular width [2] | fraction of imaged embryos annotated as normal kidney [3] | pronephric angle neck segment [4] |
| --- | --- | --- | --- | --- |
| CN(C)c1ccc(O)c2c1C[C@H]1C[C@H]3[C@H](N(C)C)C(O)=C(C(N)=O)C(=O)[C@@]3(O)C(O)=C1C2=O [Minocycline hydrochloride] | 1.02 ± 0.2 | 1.02 ± 0.024 | 0.8 | 0.92712 ± 6.2e-05 |
| COC(=O)C1=C(C)NC(C)=C(C(=O)OC)C1c1ccccc1[N+](=O)[O-] [Nifedipine] | 1.1 ± 0.54 | 1.05 ± 0.077 | 0 | 1.33 ± 0.09 |
| OCCOCCN1CCN(C(c2ccccc2)c2ccc(Cl)cc2)CC1 (configuration not stated) [Hydroxyzine dihydrochloride] | 0.754 ± 0.2 | 1.02 ± 0.013 | 1 | 0.964 ± 0.048 |
| CCN1C(=O)NC(c2ccccc2)C1=O (configuration not stated) [Ethotoin] | 0.796 ± 0.17 | 0.998 ± 0.037 | 0.917 | 0.942 ± 0.014 |
| CCN1CCC[C@H]1CNC(=O)c1c(O)c(Cl)cc(Cl)c1OC [Raclopride] | 1.26 ± 0.47 | 0.903 ± 0.033 | 0.917 | 1.02 ± 0.12 |
| Cc1cnc(NC(=O)C2=C(O)c3ccccc3S(=O)(=O)N2C)s1 [Meloxicam] | 6.33 ± 2.2 | 0.678 ± 0.021 | 0 | 1.76 ± 0.0091 |
| CC(=O)[C@@]12O[C@](C)(c3ccccc3)O[C@@H]1C[C@H]1[C@@H]3CCC4=CC(=O)CC[C@]4(C)[C@H]3CC[C@@]12C [Algestone acetophenide] | 1.76 ± 0.84 | 1.05 ± 0.047 | 0.5 | 1.02 ± 0.048 |
| Cc1nc(=O)c2cc(CN(C)c3ccc(C(=O)N[C@@H](CCC(=O)O)C(=O)O)s3)ccc2[nH]1 [Raltitrexed] | 0.711 ± 0.3 | 1.08 ± 0.017 | 0.917 | 0.9802 ± 0.0082 |
| c1ccc(C2CN3CCSC3=N2)cc1 (configuration not stated) [Tetramisole hydrochloride] | 0.817 ± 0.29 | 1.05 ± 0.032 | 0.75 | 0.94 ± 0.035 |
| N=C(N)N/N=C/c1c(Cl)cccc1Cl [Guanabenz acetate] | 1.12 ± 0.47 | 1.072 ± 0.01 | 1 | 0.9461 ± 0.00069 |
| CCOC(=O)[C@H](CCc1ccccc1)N[C@@H](C)C(=O)N1Cc2ccccc2C[C@H]1C(=O)O [Quinapril hydrochloride] | 0.927 ± 0.39 | 0.987 ± 0.012 | 1 | 0.99 ± 0.015 |
| Nc1ccc(S(=O)(=O)Nc2ccc(Cl)nn2)cc1 [Sulfachloropyridazine] | 0.92 ± 0.34 | 0.973 ± 0.029 | 0.75 | 1.017 ± 0.0048 |
| Cn1c(=O)c2c(ncn2CCO)n(C)c1=O [Etofylline] | 0.926 ± 0.37 | 0.951 ± 0.023 | 0.917 | 0.9776 ± 0.00038 |
| CCCCN1CCCCC1C(=O)Nc1c(C)cccc1C (configuration not stated) [Bupivacaine hydrochloride] | 1.23 ± 0.54 | 0.946 ± 0.021 | 0.667 | 1.01 ± 0.13 |
| NC[C@@H]1O[C@H](O[C@H]2[C@@H](O)[C@H](O[C@@H]3[C@@H](O)[C@H](N)C[C@H](N)[C@H]3O[C@H]3O[C@H](CO)[C@@H](O)[C@H](O)[C@H]3N)O[C@@H]2CO)[C@H](N)[C@@H](O)[C@@H]1O [Paromomycin sulfate] | 0.691 ± 0.18 | 1.07 ± 0.0023 | 0.75 | 0.99 ± 0.051 |
| CO[C@@]1(NC(=O)Cc2cccs2)C(=O)N2C(C(=O)O)=C(COC(N)=O)CS[C@@H]21 [Cefoxitin sodium salt] | 0.796 ± 0.27 | 0.975 ± 0.012 | 0.833 | 0.968 ± 0.04 |
| Oc1ccc(OCc2ccccc2)cc1 [Monobenzone] | 2.85 ± 1.3 | 0.753 ± 0.068 | 0.25 | 1.21 ± 0.018 |
| CCOC(=O)[C@H](CCc1ccccc1)N[C@@H](C)C(=O)N1[C@H](C(=O)O)C[C@@H]2CCC[C@@H]21 [Ramipril] | 0.977 ± 0.26 | 0.8501 ± 0.0032 | 1 | 1.037 ± 0.0046 |
| Cn1ccnc1S [Methimazole] | 1.23 ± 0.58 | 0.876 ± 0.045 | 0.818 | 1.11 ± 0.064 |
| CN(CCCN1c2ccccc2CCc2ccccc21)CC(=O)c1ccc(Cl)cc1 [Lofepramine] | 1.23 ± 0.38 | 0.98 ± 0.035 | 0.917 | 1.09 ± 0.011 |
| Cn1cnc2c1c(=O)[nH]c(=O)n2C [Theobromine] | 0.91 ± 0.41 | 0.947 ± 0.022 | 0.667 | 1.0118 ± 0.00063 |
| c1ccc(CNc2ncnc3nc[nH]c23)cc1 [Aminopurine, 6-benzyl] | 1.17 ± 0.43 | 1.01 ± 0.042 | 0.667 | 1.02 ± 0.019 |
| CNS(=O)(=O)Cc1ccc2[nH]cc(CCN(C)C)c2c1 [Sumatriptan succinate] | 0.982 ± 0.29 | 1.03 ± 0.053 | 1 | 1 ± 0.04 |
| COC(=O)C1=C(C)NC(C)=C(C(=O)OC2CCCN(Cc3ccccc3)C2)C1c1cccc([N+](=O)[O-])c1 (configuration not stated) [Benidipine hydrochloride] | 4.55 ± 0.53 | 0.7 ± 0.061 | 0 | 0.99 ± 0.056 |
| CC(C)NCC(O)COc1ccc(CCOCC2CC2)cc1 (configuration not stated) [Betaxolol hydrochloride] | 1.15 ± 0.6 | 1 ± 0.065 | 1 | 0.987 ± 0.025 |
| CC(C)(CO)C(O)C(=O)NCCCO (configuration not stated) [Panthenol (D)] | 0.954 ± 0.35 | 1.001 ± 0.0062 | 0.75 | 1.008 ± 0.005 |
| Cc1ccc(S(=O)(=O)NC(=O)NN2CC3CCCC3C2)cc1 (configuration not stated) [Gliclazide] | 0.87 ± 0.46 | 1.05 ± 0.021 | 0.917 | 0.982 ± 0.011 |

| SMILES | glomerular separation [1] | glomerular width [2] | fraction of imaged embryos annotated as normal kidney [3] | pronephric angle neck segment [4] |
| --- | --- | --- | --- | --- |
| O=C(O)COCCN1CCN(C(c2ccccc2)c2ccc(Cl)cc2)CC1 (configuration not stated) [Cetirizine dihydrochloride] | 0.855 ± 0.18 | 1.09 ± 0.012 | 1 | 1.03 ± 0.011 |
| CCN(CC)CCc1nc(-c2ccccc2)no1 [Oxalamine citrate salt] | 0.929 ± 0.43 | 0.933 ± 0.016 | 0.917 | 0.893 ± 0.035 |
| NC(=O)OCC(COC(N)=O)c1ccccc1 [Felbamate] | 0.918 ± 0.32 | 1.05 ± 0.031 | 0.833 | 1.01 ± 0.013 |
| NS(=O)(=O)c1cc(Cl)c(Cl)c(S(N)(=O)=O)c1 [Dichlorphenamide] | 0.91 ± 0.4 | 1.15 ± 0.06 | 0.727 | 0.941 ± 0.041 |
| Nc1ccn([C@@H]2O[C@H](CO)[C@@H](O)C2(F)F)c(=O)n1 [Gemcitabine] | 0.851 ± 0.34 | 0.99 ± 0.053 | 0.917 | 1.03 ± 0.039 |
| CC[C@H](C)[C@H](N)C1=N[C@H](C(=O)N[C@@H](CC(C)C)C(=O)N[C@H](CCC(=O)O)C(=O)N[C@H](C(=O)N[C@H]2CCCCNC(=O)[C@H](CC(N)=O)NC(=O)[C@@H](CC(=O)O)NC(=O)[C@H](Cc3cnc[nH]3)NC(=O)[C@@H](Cc3ccccc3)NC(=O)[C@H]([C@@H](C)CC)NC(=O)[C@@H](CCCN)NC2=O)[C@@H](C)CC)CS1 [Bacitracin] | 0.822 ± 0.28 | 0.912 ± 0.019 | 1 | 1.01 ± 0.013 |
| COc1cc(NC(C)CCCN)c2ncccc2c1 (configuration not stated) [Primaquine diphosphate] | 1.04 ± 0.21 | 1.04 ± 0.079 | 1 | 1.01 ± 0.074 |
| CC(N/C(=N\C#N)Nc1ccncc1)C(C)(C)C (configuration not stated) [Pinacidil] | 0.881 ± 0.21 | 1.05 ± 0.1 | 0.727 | 1.01 ± 0.036 |
| CC(C)NCC(O)c1ccc(O)c(O)c1 (single isomer, unassigned; (-)) [(-)-Isoproterenol hydrochloride] | 0.881 ± 0.24 | 1.033 ± 0.0021 | 0.833 | 1.02 ± 0.021 |
| CC(=O)O[C@]1(C(C)=O)CC[C@H]2[C@@H]3C=C(Cl)C4=CC(=O)CC[C@]4(C)[C@H]3CC[C@@]21C [Chlormadinone acetate] | 1.26 ± 0.62 | 0.909 ± 0.053 | 0.636 | 1.17 ± 0.093 |
| C=CC1=C(C(=O)O)N2C(=O)[C@@H](NC(=O)/C(=N\OCC(=O)O)c3csc(N)n3)[C@H]2SC1 [Cefixime] | 1.32 ± 0.59 | 1 ± 0.014 | 0.75 | 1.07 ± 0.1 |
| CC(=O)OCC(=O)NCCCOc1cccc(CN2CCCCC2)c1 [Roxatidine Acetate hydrochloride] | 1.07 ± 0.37 | 1 ± 0.03 | 0.667 | 1.01 ± 0.06 |
| COc1ncnc(NS(=O)(=O)c2ccc(N)cc2)c1OC [Sulfadoxine] | 0.694 ± 0.18 | 0.997 ± 0.062 | 0.833 | 1.02 ± 0.066 |
| c1ccc(-c2ccc(C(c3ccccc3)n3ccnc3)cc2)cc1 (configuration not stated) [Bifonazole] | 1.24 ± 0.55 | 0.786 ± 0.019 | 0.417 | 1.22 ± 0.14 |
| COc1ccccc1N1CCN(CCCNc2cc(=O)n(C)c(=O)n2C)CC1 [Urapidil hydrochloride] | 1.09 ± 0.36 | 0.969 ± 0.025 | 0.917 | 1.02 ± 0.025 |
| CC1(C)O[C@@H]2C[C@H]3[C@@H]4C[C@H](F)C5=CC(=O)C=C[C@]5(C)[C@H]4[C@@H](O)C[C@]3(C)[C@]2(C(=O)CO)O1 [Flunisolide] | 1.26 ± 0.42 | 1.21 ± 0.018 | 0.667 | 0.92856 ± 0.0002 |
| Cc1c(N(C)CS(=O)(=O)O)c(=O)n(-c2ccccc2)n1C [Dipyrone] | 0.952 ± 0.36 | 0.936 ± 0.012 | 0.917 | 0.993 ± 0.021 |
| OCC(O)CN1CCN(c2ccccc2)CC1 (racemic) [Dropropizine (R,S)] | 0.917 ± 0.28 | 1.002 ± 0.0079 | 0.75 | 1.03 ± 0.038 |
| CC(CN1c2ccccc2Sc2ccccc21)N(C)C (configuration not stated) [Promethazine hydrochloride] | 0.666 ± 0.15 | 0.9984 ± 0.0084 | 0.833 | 0.994 ± 0.068 |
| CC1(C)O[C@@H]2C[C@H]3[C@@H]4CCC5=CC(=O)CC[C@]5(C)[C@@]4(F)[C@@H](O)C[C@]3(C)[C@]2(C(=O)CCl)O1 [Halcinonide] | 2.01 ± 0.91 | 1.18 ± 0.014 | 0.333 | 1.14 ± 0.043 |
| CCCCCNC(=N)N/N=C/c1c[nH]c2ccc(OC)cc12 [Tegaserod maleate] | 1.26 ± 0.31 | 0.997 ± 0.032 | 0.7 | 0.963 ± 0.048 |
| CN(Cc1cc(Br)cc(Br)c1N)C1CCCCC1 [Bromhexine hydrochloride] | 0.612 ± 0.2 | 0.984 ± 0.067 | 1 | 1 ± 0.026 |
| NCCC[C@H](N)CC(=O)N[C@H]1CNC(=O)[C@H]([C@H]2C[C@H](O)NC(N)=N2)NC(=O)/C(=C/NC(N)=O)NC(=O)[C@H](CO)NC(=O)[C@H](CO)NC1=O [Viomycin sulfate] | 1.23 ± 0.3 | 0.86 ± 0.0024 | 0.833 | 1.07 ± 0.088 |
| CCC[C@@H]1C[C@@H](C(=O)N[C@@H]([C@H]2O[C@H](SC)[C@H](O)[C@@H](O)[C@H]2O)[C@@H](C)O)N(C)C1 [Lincomycin hydrochloride] | 0.865 ± 0.33 | 0.984 ± 0.037 | 0.917 | 0.9548 ± 0.0043 |
| CCN(CCO)CCCC(C)Nc1ccnc2cc(Cl)ccc12 (configuration not stated) [Hydroxychloroquine sulfate] | 1.03 ± 0.49 | 1.038 ± 0.0043 | 0.833 | 0.935 ± 0.055 |
| CC(C)(Oc1ccc(CCNC(=O)c2ccc(Cl)cc2)cc1)C(=O)O [Bezafibrate] | 0.842 ± 0.27 | 0.988 ± 0.072 | 0.917 | 0.966 ± 0.0086 |

— the supplement of paper PMC7366291
